Screening data as filed in PubChem BioAssay.
Chronic BCR inh – chronic active BCR signaling inhibition. AID 493014. 340,000 tested, 0.05% active. Potency, µM (series often up to 46.1 µM), for inactives: at the top dose activity change, negative = inhibition, usual class: inhibitors. ABC-DLBCL IkBa-CBG/CBR reporter, luminescence ratio, 4 h; active = well fitted inhibition curve with a large enough effect in the signal ratio, with a control signal flat, not every such curve was filed as active; inconclusive = small, poorly fitted or top-dose-only effect, or effect the other way, or a change in a side signal; the % refers to the signal ratio;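 also: potency is read from the fitted curve at half-maximal effect; plate controls were basal doxycycline-induced cells for no effect and cells given 10 µM MG132 for full effect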
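Doxycycline induced both beetle luciferases in TMD8 lymphoma cells; IKK-driven degradation limits the IkappaBalpha-fused green signal, while red luminescence normalises for cell number and nonspecific effects. Compounds tested up to 46 uM, 4 hrs.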
ASM inhibitor – blocks human secretory acid sphingomyelinase; P17405; placental ASM, HMU-PC fluorogenic substrate, 60 min; Potency, µM (top dose mostly 57.5 µM), for inactives: at the top dose activity change, negative = inhibition, usual class: inhibitors; 340,000 tested, 0.006% active; AID 504937; active = well fitted inhibition curve with a large enough effect; inconclusive = small, poorly fitted or top-dose-only effect; inactive = no such curve, though single readings can be large or run the other way; also: potency is read from the fitted curve at half-maximal effect
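Human placenta-derived ASM preincubated with compound 10 min at room temperature, then reacted with 9 uM (final) fluorogenic HMU-PC substrate for 60 min at 37 C. Stop solution raises pH to 10; fluorescence read at Ex 386/Em 447 nm.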
Six1-Eya2 inh – blocks human Six1 binding to Eya2. Q15475+O00167. AID 651725. 360,000 tested, 0.56% active. AlphaScreen GST-Six1/His-Eya2 binding, biochemical; stronger effect = lower value. activity change, % (test concentration not listed); also: % is scaled to controls: 0 for no effect and ±100 for the full control effect
Target sequence (O00167 whole entry, looked up): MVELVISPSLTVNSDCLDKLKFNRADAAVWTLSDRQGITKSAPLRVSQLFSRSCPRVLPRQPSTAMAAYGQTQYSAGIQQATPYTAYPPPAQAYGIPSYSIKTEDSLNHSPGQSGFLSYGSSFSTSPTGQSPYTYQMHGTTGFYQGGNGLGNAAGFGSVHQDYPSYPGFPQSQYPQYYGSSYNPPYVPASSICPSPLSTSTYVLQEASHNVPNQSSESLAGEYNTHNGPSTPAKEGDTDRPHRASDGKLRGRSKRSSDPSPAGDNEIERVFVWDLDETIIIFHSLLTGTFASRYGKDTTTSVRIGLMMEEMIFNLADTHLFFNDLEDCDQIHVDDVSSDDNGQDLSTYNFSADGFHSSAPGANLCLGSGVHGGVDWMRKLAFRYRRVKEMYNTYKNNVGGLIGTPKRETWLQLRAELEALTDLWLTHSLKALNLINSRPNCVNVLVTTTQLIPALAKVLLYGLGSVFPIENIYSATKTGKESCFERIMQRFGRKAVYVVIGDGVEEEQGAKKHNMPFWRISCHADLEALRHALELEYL
Target sequence (Q15475 whole entry, looked up): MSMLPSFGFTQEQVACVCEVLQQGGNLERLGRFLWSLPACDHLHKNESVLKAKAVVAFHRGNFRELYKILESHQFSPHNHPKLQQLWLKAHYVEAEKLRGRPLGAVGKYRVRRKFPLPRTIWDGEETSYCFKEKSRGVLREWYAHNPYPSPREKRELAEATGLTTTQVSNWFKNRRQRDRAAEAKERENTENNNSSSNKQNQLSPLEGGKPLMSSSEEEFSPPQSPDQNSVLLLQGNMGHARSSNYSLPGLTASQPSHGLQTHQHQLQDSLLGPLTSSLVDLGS
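Homogeneous AlphaScreen proximity assay pairing GST-Six1 with His-tagged Eya2 (added as 5X mix: 250 nM and 500 nM) in 50 mM Tris pH 8.0, 300 mM NaCl, 1 mM TCEP. Glutathione donor and nickel acceptor beads; 1 h, 37 °C, dark.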
TSHR antag – antagonists of human thyroid stimulating hormone receptor; TSHR-expressing cells, TSH-stimulated cAMP HTRF, 2 h; stronger effect = lower value; activity change, negative = inhibition, % at 11.5 µM; 330,000 tested, 0.2% active; AID 504810;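 active = activity change below a set negative limit, meaning inhibition stronger than a set level, cut at about -70% in these data; inconclusive = activity change between two set negative limits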; also: % is scaled to controls: 0 for no effect and ±100 for the full control effect
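Inhibition of cAMP made by TSHR-expressing cells under TSH stimulation (4nM final, EC80; 2 h, 37 deg C) is quantified with a one-step lysis HTRF kit, anti-cAMP cryptate versus cAMP-d2.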
CtBP-E1A inh – CtBP/E1A binding inhibition; AlphaScreen GST-E1A/His-CtBP binding, 1536-well; stronger effect = lower value; activity change, % (concentration not given with the values); 340,000 tested, 0.49% active; also: % is scaled to controls: 0 for no effect and ±100 for the full control effect
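GST-E1A and His-tagged CtBP (125 nM each as 5X stock) were preincubated with pin-transferred compound for 2 h at 37 °C in the dark, then glutathione donor and nickel acceptor beads were added for 1 h before AlphaScreen reading.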
Active calls of the source: *; ? = inconclusive; · = not tested or not shown. Sampled rows, rich in hits. Any-hit rate of the full collection: about 0.85%. Rule as the data show it, unless noted: active = activity change below about -65%; inconclusive = mostly about -30% to -63%; inactive = weaker than that.

SMILES	Chronic BCR inh	ASM inhibitor	Six1-Eya2 inh	TSHR antag	CtBP-E1A inh
COc1ccc(-c2ccc(C(=O)NCc3ccco3)c3occc23)c(C)c1	·	·	-5.2	·	-23.6
Nc1nc(-c2ccccn2)nc(N)c1Cc1c(F)cccc1Cl	?	-1.6%	-79.4*	-0.5	-92.3*
CCOc1ccc(C2c3c(oc4ccc(C)cc4c3=O)C(=O)N2CCCN(C)C)cc1 (stereo not drawn)	-0.7%	·	·	·	·
Oc1ccc(C=NNC(=S)Nc2cccnc2)nc1	·	25.1%	-96.8*	·	-6.1
COc1cc(C=O)cc(OC)c1OS(=O)(=O)c1ccc(NC(C)=O)cc1	-2.6%	2.8%	-0.1	1.4	-1.6
Oc1ccccc1/C=N/Nc1nccnc1Cl	?	-6.3%	-91.7*	-4.5	-94.0*
Cc1cc([N+](=O)[O-])cc(/C=N\NC(=O)C2COc3ccccc3O2)c1O (stereo not drawn)	4.6%	-15.4%	-86.9*	-5.3	-71.8*
O=C(CCC1N=C2c3ccccc3N=C(SCc3ccccc3F)N2C1=O)NC1CCCCC1 (stereo not drawn)	-0.2%	·	·	·	·
COc1ccc(C2=Nn3c(nnc3-c3ccccc3F)SC2)cc1OC1CCCC1	5.8µM*	?	·	113.2	·
COc1cc(/C=N\NC(=O)CNC(=O)C2COc3ccccc3O2)ccc1O (stereo not drawn)	-1.3%	33.1%	6.2	-3.2	-0.2
COc1ccccc1CNS(=O)(=O)c1ccc(F)c(C(=O)Nc2cc(Cl)ccc2OC)c1	-1.2%	·	·	·	·
c1ccc(-c2nc3ccccc3[nH]2)nc1	?	5.1%	?	0.1	-4.4
O=C(NC1CC(=O)N(c2cccc(F)c2)C1)c1cc2ccccc2o1 (stereo not drawn)	12.9%	·	·	·	·
COc1ccc(CCNC(=O)C(=O)Nc2nccs2)cc1OC	0.8%	1.8%	-0.7	-2.0	2.2
CCCC(=O)NC(c1ccccc1OC)c1ccc2cccnc2c1O (stereo not drawn)	?	4.9%	-88.2*	2.9	-83.7*
CC(C)c1ccc(NC(=O)CN2C=NS(=O)(=O)c3ccccc32)cc1	7.8%	·	·	·	·
CCOC(=O)c1c(C)[nH]c(C(=O)N/N=C\c2ccccc2O)c1C	3.8%	46.8%	-65.5*	-5.6	-8.0
NC(CO)c1csc(Nc2ccc(C(F)(F)F)cn2)n1 (stereo not drawn)	·	·	?	·	-73.8*
COc1cc([N+](=O)[O-])cc(/C=N/NC(=O)CSc2ccccn2)c1O	?	-3.8%	-81.6*	-1.2	-91.0*
O=C(Nc1ccccc1C(=O)O)c1ccc(NC(=O)C2CC2)cc1	-1.9%	9.0%	-81.0*	14.5	?
S=C(NN=Cc1ccccn1)N(Cc1ccccn1)Cc1ccccn1	·	1.3%	-90.9*	·	-94.1*
CC(C)NC(=S)N/N=C/c1cc(Br)ccc1O	-1.4%	218.7%	-82.4*	-16.8	-89.2*
C(=N\Nc1nc2ccccc2s1)/c1ccccn1	?	0.6%	-73.0*	-11.8	-85.9*
Cc1cccc(C(=O)N2CCc3cc(CNC(=O)c4cc5ccccc5[nH]4)ccc32)c1	13.7%	·	·	·	·
COc1ccc(OC)c(/C=C/c2ccc3cccc(O)c3n2)c1	11.2µM*	·	·	-11.8	·
SMILES	Chronic BCR inh	ASM inhibitor	Six1-Eya2 inh	TSHR antag	CtBP-E1A inh
Cc1ccc(CSC2=Nc3ccccc3C3=NC(CCC(=O)NCCc4ccccc4)C(=O)N23)cc1 (stereo not drawn)	-0.5%	·	·	·	·
CCc1c(Cl)nc(N)nc1Nc1ccccc1C	·	0.2%	-0.9	·	4.9
COc1cc2c(=O)[nH]c3cc([N+](=O)[O-])ccc3c2cc1[N+](=O)[O-]	·	·	-22.3	·	-19.9
COc1cccc2cc(C(C)N(CCCN3CCOCC3)C(=S)Nc3ccc(C)c(C)c3)oc12 (stereo not drawn)	?	-1.5%	-22.1	-5.3	-21.5
O=C(N/N=C/c1cc(Br)ccc1O)c1cccc(N2CCCC2=O)c1	-2.6%	-1.0%	-77.5*	-6.8	-66.9*
Cc1cc(C2(c3ccc(O)c(C)c3)C(=O)Nc3ccccc32)ccc1O	4.9%	-14.2%	-18.6	-5.4	-3.8
COc1ccc(OC)c2c1C(=O)C(Cl)=C(Cl)C2=O	?	-0.3%	-5.2	-103.4*	0.9
O=C(O)c1cccc(NC(=S)N/N=C/c2ccccn2)c1	?	7.7%	-76.0*	-5.3	·
O=c1[nH]c(N/N=C\c2ccc(F)cc2)nc2ccccc12	?	52.9%	-0.6	-17.2	-13.5
CN(C=[N+](C)C)c1cccc2c1C(=O)c1ccccc1C2=O	4.5%	-0.3%	-66.0*	-0.9	-68.2*
O=C(O)c1nn2c(C(F)(F)F)cc(-c3cccs3)nc2c1Cl	-1.7%	4.1%	-73.8*	-2.8	-66.9*
O=C(NCCc1ccc(F)cc1)C(=O)NCC(c1cccs1)S(=O)(=O)c1ccc(F)cc1 (stereo not drawn)	-5.2%	·	·	·	·
CC(C)CC(N)c1csc(Nc2ccc(C(F)(F)F)cn2)n1 (stereo not drawn)	·	·	-5.1	·	?
O=C(Nc1cccc(Cl)c1Cl)c1cc(S(=O)(=O)NCc2ccc3c(c2)OCO3)ccc1F	-2.7%	·	·	·	·
O=[N+]([O-])c1cc2c(cc1/C=N/n1c(-c3ccccn3)n[nH]c1=S)OCO2	1.6%	-0.5%	-82.7*	-10.7	7.6
CC(=O)c1ccc(N(C(=O)CNC(=O)c2ccco2)C(C(=O)NC2CCCC2)c2ccncc2)cc1 (stereo not drawn)	0.4%	1.9%	3.7	-93.2*	11.8
CC(C)C(=O)Nc1ccc(-c2nc3ccccc3c(=O)o2)cc1	-23.6%	9.2%	-76.0*	8.0	?
Cc1ccc2c(c1)c1nnc(SCC(=O)N3CCCc4ccccc43)nc1n2CC(=O)O	-27.6%	0.7%	-77.8*	-1.3	-88.1*
COc1cc2[nH]c(=S)nc(NCc3cccs3)c2cc1OC	?	2.2%	-84.5*	-16.0	-89.5*
COc1ccc(NC(=O)CSc2nn3c(=O)c(C)nnc3s2)cc1	9.7%	4.6%	-86.2*	1.8	-92.8*
Cc1csc(NC(=O)c2cccn2C)n1	?	4.5%	-6.9	1.7	-13.4
COCCNC(=O)CSc1nnc2[nH]c(=O)cc(C)n12	9.0%	·	·	·	·
NS(=O)(=O)c1ccc(CNC(=O)CCS(=O)(=O)Cc2ccccc2)cc1	0.2%	0.5%	5.5	-79.2*	-0.2
O=C(CSc1ccc(-c2ccccn2)nn1)NCc1ccc(Cl)cc1	-3.9%	0.1%	?	-2.4	-70.2*
COc1cccc(N2CCN(S(=O)(=O)c3ccc(-c4ccno4)cc3OC)CC2)c1	-1.1%	·	·	·	·
CC(C)c1ccc(Nc2ncnc3c2c(-c2ccccc2)cn3-c2ccccc2)cc1	3.8%	·	·	·	·
O=C(O)c1ncn(Cc2ccccc2)c1C(=O)O	-0.4%	2.4%	-69.1*	-2.8	?
